Screens (PubChem)
Sampled rows, rich in hits. Any-hit rate of the full collection: about 2.4%.
D2 ag-1 – D2 dopamine receptor (human) agonism; HEK293 T-REx D2 cells, calcium flux agonist mode; 340,000 compounds, 0.53% hits; P14416; activation, % at 2 µM;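 active = activation over 3 SD above normal in the single-dose calcium agonist read, cut at about 30% in these data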
Target sequence (P14416 whole entry, looked up): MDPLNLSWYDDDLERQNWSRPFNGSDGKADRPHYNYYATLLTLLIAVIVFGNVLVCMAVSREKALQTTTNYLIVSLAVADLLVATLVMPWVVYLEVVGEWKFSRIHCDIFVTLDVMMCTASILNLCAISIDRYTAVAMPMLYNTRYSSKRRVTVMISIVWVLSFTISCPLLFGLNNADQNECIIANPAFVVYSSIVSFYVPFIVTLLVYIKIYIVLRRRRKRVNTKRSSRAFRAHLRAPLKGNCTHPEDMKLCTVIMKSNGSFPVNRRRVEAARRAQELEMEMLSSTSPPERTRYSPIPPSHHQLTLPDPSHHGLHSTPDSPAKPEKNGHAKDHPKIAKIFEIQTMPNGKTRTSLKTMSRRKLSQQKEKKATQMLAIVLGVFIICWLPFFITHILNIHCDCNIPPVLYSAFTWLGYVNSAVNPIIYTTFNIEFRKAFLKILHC
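Tetracycline-induced HEK293 T-REx cells with force-coupled D2 receptor, plated overnight at 30 C, loaded with no-wash calcium dye. After a 10 s baseline, compound was pin-added and calcium flux read kinetically for 180 s; calcium rises flagged agonists.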
D2 PAM-1 – positive allosteric modulators of human D2 dopamine receptor | DiscoveRx D2 beta-arrestin cells, luminescence, 90 min; 100% = 57 uM dopamine signal | 360,000 compounds, 0.23% hits | potentiation, % (concentration not given with the values) | AID 624464 | P14416; in the data active = potentiation above about 50%
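PathHunter beta-arrestin assay in DiscoveRx D2 cells. Compounds were added with an EC20 of dopamine (50 nM final) for 90 min at 37 deg C. Luminescence was read 1 h after detection reagent, with 57 uM dopamine as the EC100 control.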
D2 ag-2 – activates the human D2 dopamine receptor; P14416; DiscoveRx PathHunter D2 beta-arrestin, luminescence, 90 min; 100% = 57 uM dopamine signal; 360,000 compounds, 0.084% hits; activation, % (no concentration beside the values); AID 624465; in the data active = activation above about 40%
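Agonist mode: compounds alone added to overnight-plated D2 PathHunter cells for 90 min at 37 C, with 57 uM final dopamine (EC100) defining full response. Beta-arrestin recruitment detected by chemiluminescent reagent, read after 1 h at ambient temperature.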
D2 antagonist – D2 dopamine receptor (human) antagonism; 340,000 compounds, 2% hits; AID 485344; HEK293 TREx D2 cells, calcium flux, dopamine EC80; inhibition, % at 10 µM; in the data active = inhibition above about 30%; inactive = below that, where a call was filed
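Tetracycline-induced HEK293 TREx cells expressing D2 receptor forced-coupled to calcium signalling, loaded with no-wash calcium dye. Compounds added and calcium flux read 180 s, then dopamine added at EC80 and read a further 180 s.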
D2 PAM-2 – positively modulates the human D2 dopamine receptor allosterically; 340,000 compounds, 0.34% hits; HEK293 T-REx D2, calcium flux, EC20 dopamine potentiation; potentiation, % at 10 µM; P14416;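 active = potentiation over 3 SD above the plate norm, cut at about 30% in these data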
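Calcium flux readout, no-wash dye, 1 read/s. Inducible HEK293 Trex D2 line, overnight 30 C. Compound alone 180 s (agonist flags), then EC20 dopamine, another 180 s to score potentiation.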
Large screens that a line does not name were inactive; ! = a repeat was not active.

Cn1c2ccccc2c2cnn(CC(=O)Nc3ccccc3C(F)(F)F)c(=O)c21	none (no result: D2 PAM-1, D2 ag-2, D2 antagonist)
CN(C)CCOC(c1ccc(Cl)cc1)c1ccccn1 (stereo unspecified)	D2 ag-2 97.9!
Cc1ccc(C2=CC(=O)C[C@H](c3ccc(Cl)cc3)C2)cc1	none
N#CCCN1CCN(S(=O)(=O)c2cc(Cl)ccc2Cl)CC1	D2 PAM-2 37.2
COC(=O)C1C(c2ccccc2)C(C(=O)N2CCN(C)CC2)C1c1ccccc1 (stereo unspecified)	D2 antagonist 33
COc1ccc2c(c1)CCc1c(C(=O)Nc3c(C)nn(Cc4ccc(C)cc4)c3C)noc1-2	none (no result: D2 PAM-1, D2 ag-2, D2 antagonist)
CC(C)(C)OC(=O)NCCCCCNC(=O)c1[nH]cnc1C(=O)Nc1ccc(Cl)cc1	none
Cc1ccc(CN(C(=O)COc2ccc(C(C)C)cc2)C2CCS(=O)(=O)C2)o1 (stereo unspecified)	none (no result: D2 PAM-1, D2 ag-2, D2 antagonist)
CCOc1ccc(C(=O)NCc2nc3cccnc3n2Cc2cccc(OC)c2)cc1	none (no result: D2 PAM-1, D2 ag-2, D2 antagonist)
CCn1cc2nc(SCC(=O)Nc3ccccc3F)n(Cc3ccc(C)cc3)c(=O)c2n1	none (no result: D2 PAM-1, D2 ag-2, D2 antagonist)
COc1cccc(NC(=O)Nc2ccc3nc(N4CCN(C)CC4)cc(C)c3c2)c1	none (no result: D2 PAM-1, D2 ag-2, D2 antagonist)
COc1ccc(CNC(=O)C(CCSC)NS(=O)(=O)c2ccc3c(c2)oc(=O)n3C)cc1 (stereo unspecified)	none (no result: D2 ag-1, D2 PAM-1, D2 ag-2, D2 antagonist)
COc1ccc(NC(=O)CN2CCN(c3ccccc3F)CC2)c(OC)c1	none (no result: D2 ag-1, D2 PAM-1, D2 ag-2, D2 antagonist)
CCOC(=O)C1(CCc2ccccc2)CCN(Cc2c(O)cccc2OC)CC1	D2 antagonist 37
Nc1cccc(C(=O)OCC(=O)Nc2cccc3c2C(=O)c2ccccc2C3=O)c1	D2 PAM-1 60, D2 ag-2 inconclusive
COc1ccc(/C=C/C(=O)Nc2ccccc2C(=O)NCC(c2ccc(OC)cc2)N(C)C)cc1 (stereo unspecified)	D2 antagonist 60 (no result: D2 PAM-2)
CNc1nc2c3ccccc3n(C(C)=O)c2s1	none
COc1ccccc1CNC(=O)c1cc2c(=O)n(Cc3cccs3)ccc2nc1C	none (no result: D2 PAM-1, D2 ag-2, D2 antagonist)
O=C(CCCn1ccc2cc(S(=O)(=O)N3CCCC3)ccc21)NCc1ccc(Cl)cc1	none (no result: D2 ag-1, D2 PAM-1, D2 ag-2, D2 antagonist)
CC1(C)CC(=O)C(C(C2=C(O)CC(C)(C)CC2=O)c2ccc([N+](=O)[O-])cc2)C(=O)C1 (stereo unspecified)	D2 antagonist 33
CC(C)N(Cc1nc(-c2ccccc2)no1)C(=O)CCCN1C(=O)c2ccccc2C1=O	D2 PAM-2 35
COc1cccc(/C=C/C(=O)Nc2ccc3nc4n(c(=O)c3c2)CCCC4)c1OC	D2 PAM-2 35
CC(C)c1ccccc1NC(=S)NC1CCN(Cc2ccccc2)CC1	D2 antagonist 95.7
Nc1cc(-c2ccccc2)ccc1O	D2 PAM-1 98.4, D2 ag-2 inconclusive
COc1ccccc1C(=O)NCCC(=O)NCCOc1ccccc1	none
CCOC(=O)N1CCC(NC(=O)CCCN2C(=O)CSc3ncccc32)CC1	D2 antagonist 32
CC(C)C(NC(=O)CN(c1cccc(F)c1)S(C)(=O)=O)C(C)C	D2 antagonist 39
COc1ccc(OC)c(Nc2ncc3c(n2)CCN(Cc2cc(OC)c(OC)c(OC)c2)C3)c1	none (no result: D2 PAM-1, D2 ag-2, D2 antagonist)
CC(=O)N(CCC1(C(C)C)CCOC(C)(C)C1)Cc1ccco1 (stereo unspecified)	D2 antagonist 38.4
COc1ccc(F)cc1C(=O)C1CCCN(Cc2ccc(Sc3nncn3C)o2)C1 (stereo unspecified)	D2 antagonist 30.9
c1ccc(CN2CCN(c3ncccn3)CC2)nc1	D2 ag-1 47.8, D2 antagonist 37.3 (no result: D2 PAM-1, D2 ag-2)
Cc1cc(C(=O)Nc2c(C)nc3ccccn3c2=O)ccc1[N+](=O)[O-]	none (no result: D2 PAM-1, D2 ag-2, D2 antagonist)
COCCNc1nc2c(c(=O)n(C)c(=O)n2C)n1Cc1cccc(C)c1	none
C=CCC(=O)N(CC)CC1CCCN(CCc2cccc(F)c2)C1 (stereo unspecified)	D2 antagonist 49
O=C1S/C(=C\c2ccc(N3CCOCC3)o2)C(=O)N1c1ccccc1	D2 ag-1 31
O=C(Nc1ccccc1C(=O)O)c1cccc(NC(=O)c2ccccc2Cl)c1	D2 PAM-1 64.1
COc1cccc(OCCNCc2ccccc2)c1	D2 antagonist 41.1
N/C(Cc1ccc(Cl)cc1Cl)=N\OC(=O)c1ccccc1F	D2 PAM-1 61.3
Cc1nc2c(-c3ccccc3)c(C)[nH]n2c(=O)c1Cc1ccccc1	D2 antagonist 42.6
O=C(NCc1ccccc1)c1cnc2sc(N3CCCC3)nn2c1=O	none (no result: D2 PAM-1, D2 ag-2, D2 antagonist)
COc1ccc(Nc2nnc(-c3ccc(C)c(S(=O)(=O)N4CCOCC4)c3)c3ccccc23)cc1	none (no result: D2 PAM-1, D2 ag-2, D2 antagonist)
CCOC(=O)C1CCCN(C(=O)c2ccc3c(c2)sc2nc(-c4cccc(OC)c4)cn23)C1 (stereo unspecified)	none (no result: D2 PAM-1, D2 ag-2, D2 antagonist)
CC(C)CC(NS(=O)(=O)c1ccccc1)C(=O)O (stereo unspecified)	none
O=C(NCC(c1ccco1)N1CCN(c2ccccc2F)CC1)c1cccs1 (stereo unspecified)	D2 ag-2 inconclusive
CCCCCCc1cc2cc(C(=O)OCC)c(=O)oc2cc1O	none
CC(C)NC(=O)/C(=N\O)c1ccccc1	D2 antagonist 32.1
CC1CCN(C(=O)Cn2cnc3c2c(=O)n(C)c(=O)n3C)c2ccccc2S1 (stereo unspecified)	D2 antagonist 45
COc1ccc(CN2CCN(Cc3ccccc3F)CC2)c(OC)c1	none
O=C(N/N=C/c1cccc2ccccc12)c1cccnc1	D2 antagonist 37
Cc1ccc2[nH]c(=O)c(CN(CCCN3CCOCC3)C(=O)Nc3ccc(Cl)cc3)cc2c1	D2 antagonist 31
COc1ccc(CC(=O)Nc2ccccc2C(=O)N2CCOCC2)cc1	D2 antagonist 43.5
CCCCCCc1cc2cc(/C(N)=N/NC(=O)c3ccncc3)c(=O)oc2cc1O	D2 ag-1 34
CC1CCN(CCCCOc2ccccc2Br)CC1	D2 antagonist 90.7
CNC(=O)c1ccccc1NC(=O)c1ccco1	D2 PAM-2 34
CCc1nn(CC(=O)NC(C)CC)c(=O)c2cc3occc3n12 (stereo unspecified)	none (no result: D2 PAM-1, D2 ag-2, D2 antagonist)
CCc1ccccc1NC(=O)CN1CCN(C(=O)CN2C(=O)NC3(CCCCC3C)C2=O)CC1 (stereo unspecified)	none
O=C(CN1CCN(CCC(=O)Nc2ccccc2F)CC1)Nc1ccc(F)cc1	none
O=C(NN=C1CCCC1)c1ccn[nH]1	D2 antagonist 42
O=C(CN1CCN(c2ccccc2F)CC1)Nc1ccc2c(c1)CCC2	D2 antagonist 69.4
O=C(Nc1ccc(F)cc1)C(c1ccccc1)N1CCN(S(=O)(=O)c2ccc3ccccc3c2)CC1 (stereo unspecified)	D2 antagonist 36.9
CC(C)CCNC(=O)CCn1c(=S)oc2ccccc21	D2 PAM-2 44
CCN(CC)c1ccc(NC(=O)c2cnn(-c3ccccc3)c2-n2cccc2)c(C)c1	none (no result: D2 ag-1, D2 PAM-1, D2 ag-2, D2 antagonist)
Cc1ccc(-c2nn3c(=O)cc(CN4CCN(C(=O)c5ccc(C(C)(C)C)cc5)CC4)nc3s2)cc1	none (no result: D2 PAM-1, D2 ag-2, D2 antagonist)
O=C(NCCCO)C(=O)NCC(c1ccc2c(c1)OCO2)N1CCOCC1 (stereo unspecified)	none (no result: D2 PAM-1, D2 ag-2, D2 antagonist)
